Results from PubChem BioAssay (NCATS).
Records with an inconclusive call do not appear. The source made the active and inactive calls. The call rests on the fitted dose curve; in most records, active means well fitted curve in the direction sought with a large enough effect; inconclusive means small, poorly fitted or top-dose-only effect, or another doubt; inactive means no such curve, though single readings can be large; an effect the other way counts as inactive or inconclusive.

Assays:
[1] = target: Glutathione peroxidase 1 (Homo sapiens) (UniProt P07203); assay: Primary qHTS Assay for Inhibitors of Recombinant Selenoprotein Glutathione Peroxidase 1 (GPX1) (AID 1845191); further: nearly all actives have a fitted effect of over 65% in size
Method in brief: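 10 nM GPX1 + cpd, 30 min RT; start w/ 1 mM GSH, 0.5 mM cumene hydroperoxide, 0.5 mM NADPH, 100 nM GR, 0.01% BSA; buffer 50 mM Tris-HCl pH 7.5, 2 mM EDTA, 150 mM NaCl; Fl 340/450, 0 & 15 min.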

[2] = target: Phospholipid hydroperoxide glutathione peroxidase GPX4 (Homo sapiens) (UniProt P36969); assay: Primary qHTS Assay for Inhibitors of Recombinant Selenoprotein Glutathione Peroxidase 4 (GPX4) (AID 1845192); further: nearly all actives have a fitted effect of over 65% in size
Method in brief: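 NADPH consumption, followed by fluorescence at 340/450 nm between 0 and 15 min, reports GPX4 activity via coupled glutathione reductase (100 nM). Enzyme 200 nM was pre-exposed to compound 30 min; 0.5 mM cumene hydroperoxide and 1 mM GSH served as substrates.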

[3] = target: Luciferin 4-monooxygenase (Photinus pyralis) (UniProt P08659); assay: Primary firefly luciferase (FLuc) qHTS assay for identification of artifact compounds. (AID 1845220); further: nearly all actives have a fitted effect of over 60% in size; further: potency means the concentration at half of the fitted maximal effect
Method in brief: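 Compounds sat 15 min at room temperature with 10 uM luciferin and 10 uM ATP (pH 7.6 Tris acetate). Firefly luciferase (10 nM final) was then added, and luminescence was read 5 min later. Data normalized to no-enzyme and DMSO controls were Hill-fitted.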

[4] = Primary fluorescence-based thiol-reactive (MSTI) qHTS assay for identification of artifact compounds. (AID 1845221); further: nearly all actives have a fitted effect of over 65% in size; further: potency means the concentration at half of the fitted maximal effect
Method in brief: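 Thiol-reactive compounds detected by quenching of 4 uM MSTI fluorescence (525/598 nm) after 1 h room-temperature dark incubation in PBS pH 7.4, 2% DMSO. qHTS titration; percent inhibition Hill-fitted against Acetyl-MSTI/MSTI controls.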

[5] = tested on: Nanoluciferase (engineered Oplophorus gracilirostris luciferase); assay: Primary Nanoluciferase (NLuc) qHTS assay for identification of artifact compounds. (AID 1845222)
Method in brief: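 Luminescence from secreted NLuc (filtered, 1:55-diluted S16 cell medium) read 5 min after Nano-Glo substrate; compounds preincubated 15 min, RT. Hill fits of inhibition normalized to DMSO and no-enzyme.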

[6] = Primary redox qHTS assay for identification of artifact compounds. (AID 1845223)
Method in brief: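 Amplex Red (25 uM) and HRP (250 mU/mL) in HBSS, with compounds for 15 min, then 250 uM DTT for 30 min, room temperature, dark. Fluorescence 525/598 nm read; normalized to DMSO and 10 uM DA3003; Hill fit.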

[7] = Quantitative High-Throughput drug screen in 47 multiple myeloma cell lines against the NCATS MIPE library collection: FR4_PLB cell viability assay (AID 1918924; further: nearly all actives have a fitted effect of over 35% in size; further: potency means the concentration at half of the fitted maximal effect)
Method in brief: (§1)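 Luminescent ATP measurement with CellTiter-Glo gives viability, scaled between DMSO-only wells (100%) and media-only wells (0%). Cells, 500 per well, faced library compounds for 48 hours at 37C.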

[8] = Quantitative High-Throughput drug screen in 47 multiple myeloma cell lines against the NCATS MIPE library collection: EJM_DSMZ cell viability assay (AID 1918926; further: nearly all actives have a fitted effect of over 30% in size; further: potency means the concentration at half of the fitted maximal effect)
Method in brief: (§2)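 Relative luminescence from CellTiter-Glo served as the viability signal, referenced to DMSO-treated (100%) and cell-free medium (0%) controls. Treatment lasted 48 hours at 37C with 500 cells per well.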

[9] = Quantitative High-Throughput drug screen in 47 multiple myeloma cell lines against the NCATS MIPE library collection: AMO1_DSMZ cell viability assay (AID 1918927; further: nearly all actives have a fitted effect of over 30% in size; further: potency means the concentration at half of the fitted maximal effect)
Method in brief: as §2

[10] = Quantitative High-Throughput drug screen in 47 multiple myeloma cell lines against the NCATS MIPE library collection: ARP1_JJKsccF8 cell viability assay (AID 1918928; further: nearly all actives have a fitted effect of over 40% in size; further: potency means the concentration at half of the fitted maximal effect)
Method in brief: (§3)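 ATP readout (CellTiter-Glo), 48 h drug incubation, 37 °C/5% CO2, 500 cells per well; normalisation to DMSO (100%) and media-only (0%) controls.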

[11] = Quantitative High-Throughput drug screen in 47 multiple myeloma cell lines against the NCATS MIPE library collection: ARD_JJKsccE7 cell viability assay (AID 1918929; further: potency means the concentration at half of the fitted maximal effect)
Method in brief: as §2

[12] = Quantitative High-Throughput drug screen in 47 multiple myeloma cell lines against the NCATS MIPE library collection: KMM1_JCRB cell viability assay (AID 1918960); further: nearly all actives have a fitted effect of over 30% in size
Method in brief: as §3

[13] = Quantitative High-Throughput drug screen in 47 multiple myeloma cell lines against the NCATS MIPE library collection: KHM11_PLB cell viability assay (AID 1918962); further: nearly all actives have a fitted effect of over 35% in size; further: potency means the concentration at half of the fitted maximal effect
Method in brief: as §1

[14] = Quantitative High-Throughput drug screen in 47 multiple myeloma cell lines against the NCATS MIPE library collection: JIM3_ECACC cell viability assay (AID 1918963; further: nearly all actives have a fitted effect of over 35% in size; further: potency means the concentration at half of the fitted maximal effect)
Method in brief: as §1

[15] = Quantitative High-Throughput drug screen in 47 multiple myeloma cell lines against the NCATS MIPE library collection: Karpas620_DSMZ cell viability assay (AID 1918959); further: nearly all actives have a fitted effect of over 30% in size; further: potency means the concentration at half of the fitted maximal effect
Method in brief: as §1

[16] = Quantitative High-Throughput drug screen in 47 multiple myeloma cell lines against the NCATS MIPE library collection: JIM1_ECACC cell viability assay (AID 1918964; further: potency means the concentration at half of the fitted maximal effect)
Method in brief: as §2

[17] = Quantitative High-Throughput drug screen in 47 multiple myeloma cell lines against the NCATS MIPE library collection: Delta47_JCRB cell viability assay (AID 1918925; further: potency means the concentration at half of the fitted maximal effect; nearly all actives have a fitted effect of over 45% in size)
Method in brief: as §2

[18] = Quantitative High-Throughput drug screen in 47 multiple myeloma cell lines against the NCATS MIPE library collection: INA6_PLB cell viability assay (AID 1918965; further: nearly all actives have a fitted effect of over 55% in size; further: potency means the concentration at half of the fitted maximal effect)
Method in brief: (§4)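 Steps: seed 500 cells per well; pin-transfer MIPE 4.0 library; incubate 48 h at 37C, 5% CO2, humidified; add CellTiter-Glo, 5 min room temperature; read luminescence.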

[19] = Quantitative High-Throughput drug screen in 47 multiple myeloma cell lines against the NCATS MIPE library collection: JJN3_DSMZ cell viability assay (AID 1918966; further: potency means the concentration at half of the fitted maximal effect; nearly all actives have a fitted effect of over 50% in size)
Method in brief: as §2

[20] = Quantitative High-Throughput drug screen in 47 multiple myeloma cell lines against the NCATS MIPE library collection: Karpas417_ECACC cell viability assay (AID 1918961); settings: Karpas417 myeloma viability, CellTiter-Glo ATP luminescence, 48 h; viability (% of DMSO): at 45.8 µM (top of the series); further: potency means the concentration at half of the fitted maximal effect
Method in brief: as §4

Measured: Potency

Glutathione peroxidase 1 (Homo sapiens), sequence (P07203 whole entry, looked up): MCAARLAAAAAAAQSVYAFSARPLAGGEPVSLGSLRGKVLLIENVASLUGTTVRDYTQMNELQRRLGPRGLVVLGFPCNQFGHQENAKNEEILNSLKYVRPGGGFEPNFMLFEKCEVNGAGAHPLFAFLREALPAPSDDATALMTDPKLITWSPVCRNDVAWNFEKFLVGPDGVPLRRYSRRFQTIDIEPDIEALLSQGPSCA
Phospholipid hydroperoxide glutathione peroxidase GPX4 (Homo sapiens), sequence (P36969 whole entry, looked up): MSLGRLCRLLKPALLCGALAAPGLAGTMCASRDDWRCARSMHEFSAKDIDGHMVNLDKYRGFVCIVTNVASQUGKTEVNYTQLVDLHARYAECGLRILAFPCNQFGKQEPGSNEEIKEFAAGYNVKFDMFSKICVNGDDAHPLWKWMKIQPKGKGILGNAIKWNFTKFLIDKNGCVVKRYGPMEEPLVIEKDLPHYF

Cc1cccc(C)c1OCC(C)N (stereo not given)
inactive: [1] | [2]

O=C(CCN1CCN(C(=O)OCc2cc(Cl)cc(Cl)c2)CC1)c1ccc2[nH]c(=O)oc2c1
active: [9] 1.18 µM | [11] 0.0166 µM | [13] 2.64 µM
not listed: [15] | [16] | [17] | [18] | [19] | [20]
inactive: all other assays above

CS(=O)(=O)N(Cc1ccco1)CC(O)Cn1c2ccccc2c2ccccc21 (stereo not given)
inactive: [1] | [2] | [3] | [4] | [5] | [6] | [7] | [10] | [15] | [16]
active: [14] 14.8 µM

COCCOC(=O)C1=C(C)NC2=C(C(=O)CC(c3ccccc3OC)C2)C1c1cccc(O)c1 (stereo not given)
active: [7] 14.8 µM | [17] 1.05 µM | [9] 11.8 µM | [10] 10.5 µM | [11] 1.66 µM | [13] 11.8 µM | [14] 20.9 µM | [16] 9.35 µM | [18] 1.66 µM
inactive: [1] | [2] | [3] | [4] | [5] | [6]

Clc1ccc(Cn2c(CN3CCCC3)nc3ccccc32)cc1
inactive: [1] | [2] | [3] | [4] | [5] | [6]

OC[C@@H](O)[C@H](O)[C@H](O)[C@@H](O)CO
inactive: [1] | [2]

COC(=O)[C@@H]1[C@H]2C[C@H]3c4[nH]c5ccccc5c4CCN3C[C@@H]2CC[C@@H]1O
inactive: [1] | [2] | [3] | [4] | [5] | [6]

CCN(CC)C(=O)c1ccc(O)c(OC)c1
inactive: [1] | [2]

CC(C)(C)c1ccc(C(O)CCCN2CCC(C(O)(c3ccccc3)c3ccccc3)CC2)cc1 (stereo not given)
inactive: [1] | [2]

CC(=O)N(C)C1(c2ccccc2)CCN(CCC[C@]2(c3ccc(Cl)c(Cl)c3)CCCN(C(=O)c3ccccc3)C2)CC1
active: [17] 10.5 µM | [8] 20.9 µM | [9] 10.5 µM | [11] 20.9 µM | [15] 16.6 µM | [13] 16.6 µM | [14] 20.9 µM | [19] 18.7 µM
inactive: [1] | [2] | [3] | [4] | [5] | [6]

O=C1NC(=O)C(c2ccccc2)(c2ccccc2)N1
inactive: [1] | [2]

CC(=O)O[C@]1(C(C)=O)CC[C@H]2[C@@H]3C=C(Cl)C4=CC(=O)[C@@H]5C[C@@H]5[C@]4(C)[C@H]3CC[C@@]21C
inactive: [1] | [2] | [3] | [4] | [5] | [6]

CC(=O)c1ccc(S(=O)(=O)NC(=O)NC2CCCCC2)cc1
inactive: [1] | [2]

C[N+](C)(C)CCCCCC[N+](C)(C)C
inactive: [1] | [2]

O=C(NCCN1CCOCC1)c1ccc(Cl)cc1
inactive: [1] | [2]

CC1=C(/C=C/C(C)=C/C=C/C(C)=C/C(=O)Nc2ccc(O)cc2)C(C)(C)CCC1
inactive: [1] | [2]

CC(C)(C)NC(=O)Nc1cccc(Nc2ncc(F)c(NC(C)(C)CO)n2)c1
inactive: [1] | [2] | [3] | [4] | [5] | [6] | [7] | [8] | [15]
active: [9] 14.8 µM | [10] 10.5 µM | [14] 13.2 µM | [18] 18.7 µM

COc1ccccc1N1CCN(CCCNc2cc(=O)n(C)c(=O)n2C)CC1
inactive: [1] | [2] | [3] | [4] | [5] | [6]

CC(C)(C)c1cc(C(=O)O)c(NC(=O)Nc2ccc3[nH]ncc3c2)s1
active: [3] 16.9 µM | [4] 1.06 µM
not listed: [17] | [19] | [20]
inactive: all other assays above

COc1cc2ncnc(Nc3ccc(F)c(Cl)c3)c2cc1OCCCN1CCOCC1
active: [7] 19.1 µM | [17] 5.4 µM | [8] 6.05 µM | [9] 4.81 µM | [10] 48.1 µM | [11] 12.1 µM | [20] 3.4 µM | [13] 3.4 µM | [14] 13.6 µM | [16] 5.4 µM | [18] 5.4 µM
inactive: [1] | [2] | [3] | [4] | [5] | [6]

CC(C)NCC(O)COc1cccc2[nH]ccc12 (stereo not given)
inactive: [1] | [2] | [3] | [4] | [5] | [6]

O=C(NC1CCOCC1)c1ccc(-c2cc(-c3cn[nH]c3-c3ccccn3)ccn2)cc1
active: [11] 0.0296 µM
not listed: [9] | [12] | [13] | [16] | [17] | [19] | [20]
inactive: all other assays above

CNC(=O)c1ccc2cc(C3(O)CCn4cncc43)ccc2c1 (stereo not given)
not listed: [9] | [12] | [15] | [17] | [18] | [19] | [20]
inactive: all other assays above
